Measured values from PubChem BioAssay (EPA / NIEHS).
The source made the active and inactive calls. Rule for the calls: active = hit-call score of the fitted dose curve at least 0.9, where 1 is the maximum; inactive = score below 0.9.

What was measured:
Details in all cases: mRNA level, 48 h; actives raise or lower the signal
[1] = read-out: Cyclin D1 (CCND1), CCND1 (gene 595); experiment: LTEA_HepaRG_CCND1: Life Technologies and Expression Analysis (LTEA) Assay for Cyclin D1 (CCND1) using HepaRG (AID 2283451);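 for AC50: TaqMan qRT-PCR transcript level normalised to ACTB GAPDH and POLR2A housekeeping genes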
In short: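 Differentiated HepaRG cells exposed 48 h in serum-free induction medium to eight half-log concentrations from 100 uM top, 0.5% DMSO, duplicates. CCND1 mRNA measured by Fluidigm TaqMan qRT-PCR, normalised to ACTB, GAPDH, POLR2A; bidirectional fit.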

[2] = read-out: catalase (CAT), CAT (gene 847); experiment: LTEA_HepaRG_CAT: Life Technologies and Expression Analysis (LTEA) Assay for catalase (CAT) using HepaRG (AID 2283452);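 for AC50: TaqMan qRT-PCR signal normalized to ACTB GAPDH and POLR2A housekeeping genes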
In short: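 Differentiated HepaRG cells in serum-free induction medium were dosed 48 h in duplicate, eight half-log concentrations from 100 uM in 0.5% DMSO. Transcript measured by TaqMan qRT-PCR, normalised to ACTB/GAPDH/POLR2A, fitted bidirectionally against DMSO.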

[3] = read-out: flavin-containing dimethylaniline monooxygenases 3 (FMO3), FMO3 (gene 2328); experiment: LTEA_HepaRG_FMO3: Life Technologies and Expression Analysis (LTEA) Assay for flavin-containing dimethylaniline monooxygenases 3 (FMO3) using HepaRG (AID 2283453)
In short: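 Differentiated HepaRG cells in serum-free induction medium, exposed 48 h in duplicate to 8 half-log concentrations up to 100 uM in 0.5% DMSO. FMO3 mRNA by qRT-PCR, normalized to ACTB, GAPDH, POLR2A; bidirectional fit vs DMSO.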

[4] = read-out: Cytochrome P450 (CYP1A1), CYP1A1 (gene 1543); experiment: LTEA_HepaRG_CYP1A1: Life Technologies and Expression Analysis (LTEA) Assay for Cytochrome P450 (CYP1A1) using HepaRG (AID 2283454)
In short: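 Differentiated human HepaRG cells, after 48 h plating, exposed in duplicate for 48 h in serum-free induction medium to 8 half-log concentrations up to 100 uM in 0.5% DMSO. CYP1A1 mRNA by qRT-PCR, normalized to ACTB/GAPDH/POLR2A; bidirectional fit versus DMSO.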

[5] = read-out: CFLAR gene, CFLAR (gene 8837); experiment: LTEA_HepaRG_CFLAR: Life Technologies and Expression Analysis (LTEA) Assay for CFLAR gene using HepaRG (AID 2283455)
In short: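 HepaRG cells were plated for 48 h, switched to serum-free induction medium, then exposed in duplicate for 48 h to 8 concentrations (top 100 uM, half-log steps, 0.5% DMSO). CFLAR mRNA was measured by qRT-PCR, normalized to ACTB, GAPDH and POLR2A.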

[6] = read-out: Forkhead box O1 (FOXO1), FOXO1 (gene 2308); experiment: LTEA_HepaRG_FOXO1: Life Technologies and Expression Analysis (LTEA) Assay for Forkhead box O1 (FOXO1) using HepaRG (AID 2283456)
In short: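 Differentiated human HepaRG cells in serum-free induction medium were exposed in duplicate for 48 h to eight half-log concentrations (top 100 uM, 0.5% DMSO). FOXO1 mRNA was measured by TaqMan qRT-PCR, normalised to ACTB, GAPDH and POLR2A, and fitted bidirectionally against DMSO.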

[7] = read-out: Forkhead box O3 (FOXO3), FOXO3 (gene 2309); experiment: LTEA_HepaRG_FOXO3: Life Technologies and Expression Analysis (LTEA) Assay for Forkhead box O3 (FOXO3) using HepaRG (AID 2283459)
In short: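 Differentiated human HepaRG cells in serum-free induction medium were exposed in duplicate for 48 h to eight half-log concentrations up to 100 uM in 0.5% DMSO. FOXO3 mRNA was quantified by qRT-PCR, normalized to ACTB, GAPDH and POLR2A, with bidirectional fitting versus DMSO.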

[8] = read-out: ABC Transporter (ABCB1), ABCB1 (gene 5243); experiment: LTEA_HepaRG_ABCB1: Life Technologies and Expression Analysis (LTEA) Assay for ABC Transporter (ABCB1) using HepaRG (AID 2283460)
In short: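 Differentiated human HepaRG cells, plated 48 h then switched to serum-free induction medium, were exposed in duplicate to eight half-log concentrations up to 100 uM in 0.5% DMSO for 48 h. ABCB1 mRNA was measured by TaqMan qRT-PCR, normalized to ACTB/GAPDH/POLR2A.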

[9] = read-out: growth arrest and DNA damage 45 (GADD45A), GADD45A (gene 1647); experiment: LTEA_HepaRG_GADD45A: Life Technologies and Expression Analysis (LTEA) Assay for growth arrest and DNA damage 45 (GADD45A) using HepaRG (AID 2283458)
In short: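 Cells plated and cultured 48 h, switched to serum-free induction medium, then dosed for 48 h (100 uM top, half-log dilutions, 0.5% DMSO). RNA was isolated and transcript measured by Fluidigm qRT-PCR.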

Measured: AC50

Cc1ccc(Cl)cc1
inactive: [1] | [2] | [3] | [4] | [5] | [6] | [7] | [8]

CC=Cc1ccc(O)c(OC)c1
inactive: [2] | [3] | [5] | [6] | [9] | [7] | [8]
active: [4] 50 µM

CCCCOC(=O)CCCCCCCCC(=O)OCCCC
inactive: [1] | [2] | [3] | [4] | [5] | [6] | [7] | [8]

CCCCC(CC)COC(=O)CC(C(=O)OCC(CC)CCCC)S(=O)(=O)O (centres undefined)
active: [1] 85.3 µM | [2] 86.6 µM | [3] 77.4 µM | [4] 10.3 µM | [5] 81.7 µM | [6] 80.8 µM | [7] 79.8 µM | [8] 89.9 µM

Cc1c(C(=O)O)c(O)cc2c1C(=O)c1c(O)c([C@@H]3O[C@H](CO)[C@@H](O)[C@H](O)[C@H]3O)c(O)c(O)c1C2=O
inactive: [1] | [2] | [3] | [4] | [5] | [6] | [7] | [8]

C[C@]12C=CC(=O)C=C1CC[C@@H]1[C@@H]2C(=O)C[C@@]2(C)[C@H]1CC[C@]2(O)C(=O)CO
active: [1] 12.3 µM | [8] 50 µM
inactive: [2] | [3] | [5] | [6] | [9] | [7]

O=c1[nH]cc(F)c(=O)[nH]1
active: [2] 30.7 µM | [3] 36.3 µM
inactive: [4] | [5] | [6] | [7] | [8]

CCCCCCCCCCCC(=O)OC
inactive: [2] | [3] | [5] | [6] | [7] | [8]
active: [4] 60.3 µM

NCC1(Cc2noc(=O)[nH]2)CCCCC1
active: [4] 73.3 µM
inactive: [2] | [3] | [5] | [6] | [7] | [8]

CC1(C)CC(N=C=O)CC(C)(CN=C=O)C1 (centres undefined)
inactive: [2] | [3] | [4] | [5] | [6] | [9] | [7] | [8]

Clc1cc(Cl)c(Cl)cc1Cl
inactive: [2] | [3] | [5] | [6] | [7] | [8]
active: [4] 50 µM
